According to PubChem BioAssay AID1159580 (chemical genetic matrix, 2015):
Several values for one entry are separate records, joined by “and”; a condition that tells them apart may be missing. Equal entries are not always repeated. Out of some 5,500 compounds screened, about 2,000 (36%) were called active. Inconclusive results (about 18%) are left out. No stated cut-off is given here; in the data, active means normalized growth mostly below about 0.91 (no sharp cut-off); inconclusive means no clear call, values can overlap the other calls; inactive means mostly above about 0.92. The list shows a part of the results.

Assay: chemical genetic growth profiling, strain panel (AID 1159580);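 further: tested at 20 µM; growth read once vehicle control cultures reached saturation at 30 °C; 1 = growth at the plate median or of vehicle wells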
Settings: S. cerevisiae deletion strains, growth OD

Measured: normalized growth

NNCCc1ccccc1
inactive: locus YAL013W, strain DEP1, stronger effect = lower value 1 | locus YAL021C, strain ccr4, stronger effect = lower value 1.01 | locus YAL026C, strain drs2, stronger effect = lower value 1.02 | locus YAL030W, strain snc1, stronger effect = lower value 1.01 | locus YAL040C, strain CLN3, stronger effect = lower value 1.04 | locus YBL061C, strain skt5, stronger effect = lower value 1.01 | locus YBR009C, strain hhf1, stronger effect = lower value 1.01 | locus YBR021W, strain FUR4, stronger effect = lower value 0.997 | locus YBR023C, strain chs3, stronger effect = lower value 1.01 | locus YBR171W, strain sec66, stronger effect = lower value 1.02 | locus YBR229C, strain ROT2, stronger effect = lower value 0.954 | locus YBR231C, strain swc5, stronger effect = lower value 1.01 | locus YBR279W, strain paf1, stronger effect = lower value 1.01 | locus YCL011C, strain gbp2, stronger effect = lower value 1.01 | locus YCL016C, strain dcc1, stronger effect = lower value 1.01 | locus YCL029C, strain bik1, stronger effect = lower value 0.968 | locus YCL061C, strain MRC1 (second series), stronger effect = lower value 1.01 | locus YCL061C, strain MRC1, stronger effect = lower value 1.01 | locus YCL069W, strain vba3, stronger effect = lower value 1 | locus YCR088W, strain abp1, stronger effect = lower value 1.01 | locus YDL005C, strain med2, stronger effect = lower value 1.01 | locus YDL035C, strain GPR1, stronger effect = lower value 0.973 | locus YDL040C, strain nat1, stronger effect = lower value 1 | locus YDL074C, strain BRE1, stronger effect = lower value 0.946 | locus YDL101C, strain DUN1, stronger effect = lower value 0.975 | locus YDL134C, strain PPH21, stronger effect = lower value 0.994 | locus YDL185W, strain tfp1, stronger effect = lower value 0.98 | locus YDL192W, strain arf1, stronger effect = lower value 0.986 | locus YDR001C, strain nth1, stronger effect = lower value 1 | locus YDR069C, strain doa4, stronger effect = lower value 1 | locus YDR101C, strain arx1, stronger effect = lower value 0.985 | locus YDR137W, strain rgp1, stronger effect = lower value 1.02 | locus YDR150W, strain NUM1, stronger effect = lower value 0.996 | locus YDR159W, strain sac3, stronger effect = lower value 1.01 | locus YDR162C, strain NBP2, stronger effect = lower value 0.991 | locus YDR195W, strain ref2 0.997 | locus YDR297W, strain sur2, stronger effect = lower value 1 | locus YDR318W, strain mcm21, stronger effect = lower value 0.991 | locus YDR334W, strain swr1, stronger effect = lower value 0.999 | locus YDR335W, strain msn5, stronger effect = lower value 1.01 | locus YDR363W, strain ESC2, stronger effect = lower value 1.06 | locus YDR388W, stronger effect = lower value 0.991 | locus YDR392W, strain spt3, stronger effect = lower value 0.93 | locus YDR502C, strain sam2, stronger effect = lower value 0.994 | locus YEL003W, strain gim4, stronger effect = lower value 0.997 | locus YEL037C, strain rad23, stronger effect = lower value 1.01 | locus YEL061C, strain CIN8 (second series), stronger effect = lower value 1.01 | locus YEL061C, strain CIN8, stronger effect = lower value 0.98 | locus YER002W, strain NOP16, stronger effect = lower value 0.998 | locus YER015W, strain faa2, stronger effect = lower value 0.994 | locus YER016W, strain bim1, stronger effect = lower value 1.01 | locus YER110C, stronger effect = lower value 0.952 | locus YER111C, strain swi4, stronger effect = lower value 1.01 | locus YER155C, strain BEM2 (second series), stronger effect = lower value 1 | locus YER155C, strain BEM2, stronger effect = lower value 1 | locus YER167W, strain BCK2, stronger effect = lower value 0.99 | locus YFR010W, strain ubp6, stronger effect = lower value 0.989 | locus YGL078C, strain dbp3, stronger effect = lower value 0.995 | locus YGL086W, strain mad1, stronger effect = lower value 0.976 | locus YGL167C, strain pmr1, stronger effect = lower value 1.01 | locus YGL173C, strain kem1, stronger effect = lower value 1.01 | locus YGL227W, strain vid30, stronger effect = lower value 1.02 | locus YGL240W, strain doc1, stronger effect = lower value 1 | locus YGL248W, strain PDE1, stronger effect = lower value 0.979 | locus YGL253W, strain hxk2, stronger effect = lower value 1.01 | locus YGR078C, strain PAC10, stronger effect = lower value 1.01 | locus YGR135W, strain pre9, stronger effect = lower value 0.982 | locus YGR229C, strain SMI1, stronger effect = lower value 0.985 | locus YGR252W, strain gcn5, stronger effect = lower value 0.898 | locus YHR013C, strain ard1, stronger effect = lower value 1.02 | locus YHR027C, strain rpn1, stronger effect = lower value 1 | locus YHR030C, strain SLT2, stronger effect = lower value 0.996 and 0.983 | locus YHR079C, strain IRE1 (second series), stronger effect = lower value 0.991 | locus YHR079C, strain IRE1, stronger effect = lower value 0.965 | locus YHR094C, strain hxt1, stronger effect = lower value 0.99 | locus YHR129C, strain ARP1, stronger effect = lower value 0.981 | locus YHR142W, strain chs7, stronger effect = lower value 1.02 | locus YHR200W, strain rpn10, stronger effect = lower value 0.989 | locus YIL066C, strain RNR3, stronger effect = lower value 0.978 | locus YIL073C, strain SPO22, stronger effect = lower value 0.992 | locus YIL125W, strain kgd1, stronger effect = lower value 0.996 | locus YIR030C, strain dcg1, stronger effect = lower value 0.981 | locus YJL092W, strain hpr5, stronger effect = lower value 1 | locus YJL095W, strain BCK1 (second series), stronger effect = lower value 1.01 | locus YJL095W, strain BCK1, stronger effect = lower value 0.987 and 0.984 | locus YJL115W, strain asf1, stronger effect = lower value 1.01 | locus YJL129C, strain trk1, stronger effect = lower value 1.01 | locus YJL134W, strain LCB3, stronger effect = lower value 0.993 | locus YJL154C, strain vps35, stronger effect = lower value 1.01 | locus YJL164C, strain tpk1, stronger effect = lower value 1 | locus YJL166W, strain qcr8, stronger effect = lower value 1.01 | locus YJL168C, strain set2, stronger effect = lower value 0.985 | locus YJL187C, strain SWE1 (second series), stronger effect = lower value 0.976 | locus YJL187C, strain SWE1, stronger effect = lower value 1.01 | locus YJR043C, strain POL32, stronger effect = lower value 0.988
